# Experimental data: ChEMBL document CHEMBL3988442, “University of Dundee, Small-Polar-MMV Screening Library” (2021)
# Hit rate of the full screen: of about 69,000 compounds, about 1,000 (1.4%) showed an effect of 50% or more. The sample holds strong results, similar compounds and a random draw of the others, so the mix is not that of the screen.
# Tested on: Leishmania donovani
# Experiment: Leishmania intramacrophage assay
# Format: functional, organism-based
# Set-up: scale not given: in the data most compounds retested in dose-response had high values
compound,measurement,setting,value
COc1ccc(CN(C)CCS(=O)(=O)c2ccc(Cl)cc2)cc1OC,Percent Effect,"30.3 µM, […]",56.02%
COc1ccc(CCN(C)CCS(=O)(=O)c2ccc(Cl)cc2)cc1OC,Percent Effect,"30.3 µM, […]",7.861%
CCN(Cc1nccs1)Cc1cc(Cl)ccc1OC,Percent Effect,"30.3 µM, […]",-1.846%
CCN(CCS(=O)(=O)c1ccc(Cl)cc1)Cc1ccc(OC)c(OC)c1,Percent Effect,"30.3 µM, […]",54.72%
COCCN(C)Cc1ccc(OC)c(OC(F)F)c1,Percent Effect,"30 µM, 30.03 µM",7.354%
COc1ccc(CCCN(C)C(=O)c2cc(Cl)c[nH]2)cc1OC,Percent Effect,"30.3 µM, […]",32.32%
Cc1cc(C)n(Cc2ccc(-c3noc(C(=O)NC[C@@H](C)O)n3)cc2)n1,Percent Effect,"30.3 µM, […]",18.71%
O=C(O)C(F)(F)F.O=C(O)C(F)(F)F.c1cnc(N2CCC3(CCN(Cc4ccncc4)CC3)CC2)nc1,Percent Effect,"30 µM, 30.03 µM",38.21%
Cc1nccn1CC1CCCN(S(=O)(=O)c2cnn(C)c2)C1 (stereo not drawn),Percent Effect,"30.3 µM, […]",12.01%
O=C(N1CCOCC1)N1CCOC[C@H](Oc2ccc(C(F)(F)F)cc2)C1,Percent Effect,"30.3 µM, […]",-1.363%
COc1cc(CN2CC[C@@H](N3CCCCCC3)[C@H](O)C2)cc(Cl)c1OC,Percent Effect,"30.3 µM, […]",50.85%
COc1cc(Cl)c(CN2CCC(C(N)=O)C2)cc1Cl (stereo not drawn),Percent Effect,"30.3 µM, […]",31.88%
COc1cc(Cl)cc(CN2CCCC(N3CCCC3)C2)c1OC (stereo not drawn),Percent Effect,"30.3 µM, […]",12.54%
COCCC(=O)N1CCC2(CCN(Cc3ccc(OC)c(F)c3)C2)C1 (stereo not drawn),Percent Effect,"30.3 µM, […]",-20.78%
CC(=O)NCc1ccc(C(=O)N2CCCc3c(F)ccc(C)c32)cc1,Percent Effect,"30.3 µM, […]",35.68%
COc1cccc2c1OCC(Cc1cc(C(N)=O)ccn1)C2 (stereo not drawn),Percent Effect,"30.3 µM, […]",69.64%
COc1cccc2c1OCC(Cc1cc(C(=O)N3CCCC3)ccn1)C2 (stereo not drawn),Percent Effect,"30.3 µM, […]",20.15%
CNC(=O)c1ccnc(CC2COc3c(cccc3OC)C2)c1 (stereo not drawn),Percent Effect,"30.3 µM, […]",-40.6%
CCOc1ncccc1CNC(=O)Nc1ccccc1,Percent Effect,30 µM,-12.58%
COc1nn(C)cc1-c1nnc(SCc2cccnc2)n1C,Percent Effect,"30.3 µM, […]",-1.752%
CC(C)=CCC1(C(=O)O)CCCN(CCC(=O)NC2CC2)C1 (stereo not drawn),Percent Effect,"30.3 µM, […]",0.5122%
CCN(CC)C(=O)c1nc2c(s1)CCN(Cc1cccc(OC)c1)CC2.O=C(O)C(F)(F)F,Percent Effect,"30.3 µM, […]",-7.279%
COc1ccc(OCCN(C)c2cc(C)nc(N)n2)cc1,Percent Effect,"30.3 µM, […]",6.601%
Cc1cc(N(C)CCOc2ccccc2F)nc(N)n1,Percent Effect,"30.3 µM, […]",60.08%
COc1ccccc1OCCN(C)c1cc(C)nc(N)n1,Percent Effect,"30.3 µM, […]",6.974%
Cc1nc(C2CCCN2CC(=O)Nc2cc(C(C)(C)C)nn2C)no1 (stereo not drawn),Percent Effect,30 µM,12.3%
CC(C)n1cnnc1CN(C)CC1CCCNC1 (stereo not drawn),Percent Effect,"30.3 µM, […]",32.72%
Cl.N#Cc1ccc(NC(=O)C2CSCN2)cc1 (stereo not drawn),Percent Effect,"30.3 µM, […]",0.03454%
CS(=O)(=O)NCCC1CN(Cc2ccccc2F)CCO1 (stereo not drawn),Percent Effect,"30.3 µM, […]",18.65%
OC1(Cn2ccnc2)CCN(C[C@]2(O)CCCN3CCCC[C@@H]32)CC1,Percent Effect,"30.3 µM, […]",-28.91%
CC(C(=O)Nc1cccc(Cl)c1SC(F)F)S(C)(=O)=O (stereo not drawn),Percent Effect,"30.3 µM, […]",58.19%
O=C(NCCO)Nc1cccc(Cl)c1SC(F)F,Percent Effect,"30 µM, 30.03 µM",-27.47%
CC(=O)NCCNC(=O)Nc1cccc(Cl)c1SC(F)F,Percent Effect,"30.3 µM, […]",17.25%
CNC(=O)C1CN(Cc2ccc(C#N)cc2F)c2ccccc2O1 (stereo not drawn),Percent Effect,"30.3 µM, […]",34.5%
Cc1ccc(C(=O)NCCS(=O)(=O)N2CCSCC2)o1,Percent Effect,"30.3 µM, […]",-11.12%
CCc1c(C)sc2c1c(N)nc(=O)n2CCCN(C)C,Percent Effect,"30.3 µM, […]",34.84%
CCc1nc2c(NCC3COc4cc(OC)ccc4C3)ncnc2o1 (stereo not drawn),Percent Effect,"30.3 µM, […]",60.09%
CCS(=O)(=O)N1CCCC2(CCCN2Cc2cccc(F)c2)C1.O=C(O)C(F)(F)F (stereo not drawn),Percent Effect,"30.3 µM, […]",12.48%
CN1CCCC1(CCCc1cccnc1)C(=O)NCc1nccn1C (stereo not drawn),Percent Effect,"30.3 µM, […]",27.11%
Cc1cc(C)cc(OCn2ccc(C(=O)O)n2)c1,Percent Effect,"30.3 µM, […]",36.81%
COc1ccc2c(ccn2CCC(=O)O)c1,Percent Effect,"30 µM, 30.03 µM",9.834%
CSCC[C@H](N)c1nnc(SCc2cc(C)ccc2C)o1.Cl,Percent Effect,"30.3 µM, […]",51.5%
Cc1ccccc1CC1(CO)CCCN(c2ncncc2C(C)C)C1 (stereo not drawn),Percent Effect,"30.3 µM, […]",60.98%
CCOc1ccc(NC(=O)c2cnc(N3CCCC3)nc2C)cc1,Percent Effect,"30 µM, 30.03 µM",16.9%
c1ccc(CN2CCC(CCNc3ncnc4c3CCNCC4)C2)cc1 (stereo not drawn),Percent Effect,"30.3 µM, […]",-39.7%
O=C(Nc1nncs1)c1ccc(O)nc1,Percent Effect,"30.3 µM, […]",16.66%
C/N=C1/c2cc3cc(OC)ccc3n2CCN1Cc1ccccc1.Cl,Percent Effect,"30.3 µM, […]",64.09%
Cc1noc([C@@H]2C[C@H]3CN(C(=O)C4CCN(C)CC4)C[C@H]3O2)n1.O=C(O)C(F)(F)F,Percent Effect,"30.3 µM, […]",33.07%
COc1cccc(CCC(=O)N2CCC[C@@H](N)[C@@H]2c2ccccc2F)c1.Cl,Percent Effect,"30.3 µM, […]",36.93%
CC(=O)c1ccc(C(=O)N2CCCCC2c2nc[nH]n2)cc1 (stereo not drawn),Percent Effect,"30.3 µM, […]",66.49%
CO[C@H]1CCN(C(=O)c2cc(C)on2)C[C@@H]1Cc1ccccc1,Percent Effect,"30.3 µM, […]",-10.42%
O=C(O)C(F)(F)F.O=C(c1cccc(Cl)c1)N1CC[C@H]2[C@H]1CCN2CC1CC1,Percent Effect,"30.3 µM, […]",23.02%
Cc1ccccc1CC1(C(=O)O)CCCN(c2ncnc3[nH]ccc23)C1 (stereo not drawn),Percent Effect,"30.3 µM, […]",-3.526%
